Among the data in PubChem BioAssay AID1259418 (Broad Institute, 2018) are max activity values, retold here.

Hit rate of the full screen: of about 3,400 compounds, about 840 (25%) were called active. Another 11% or so got no clear call; they are omitted. Not all results are given here. Potency and affinity values are given separately. Values without a mark were called inactive.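 The calls were made as follows: active = fitted half-maximal concentration of signal decrease at or below twice the sample's top tested concentration; inconclusive = flat curve between -70 and -30 percent, or poor fit; inactive = flat within 30 percent, signal rise, or potency above limit.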

This experiment in a line: inhibitors of Toxoplasma growth in IFN-γ-primed HeLa – cell-based, ME49Luc, luciferase, 72 h, dose response (AID 1259418). The settings on record: T. gondii ME49Luc in IFN-y HeLa, stronger effect = lower value, -100% = high-dose IFN-γ control wells; at 19.5 µM unless noted.
On to `COc1ccc(C(=O)Nc2ccc(-c3nc(-c4ccc(C)cc4)co3)cc2)cc1OC`, for which the max activity was 61.6% [at 10 µM].

Take `COC(=O)c1ccc(NC(=O)Nc2ccc(-c3nc(-c4ccc(C)cc4C)co3)cc2)cc1`: the max activity is 12.9% [at 0.68 µM].

Take `CN(C)c1cccc(C(=O)N2CSC[C@@H]2C(=O)NCCc2csc(-c3ccccc3)n2)c1`: the max activity was 9.09% [at 0.16 µM].

Turning to `CCOC(=O)c1ccc(NC(=O)CN2CCC3(CC2)N=C(c2ccccc2)C(=O)N3)cc1`, the max activity is 23.6%.

In the case of `COc1ccc(-c2nc(CN(c3ccc(OC)cc3)S(=O)(=O)c3ccccc3C)c(C)o2)cc1`, the max activity is 2.45%.

As to `Cc1oc(-c2ccccc2)nc1Cn1nnc(-c2nc(-c3ccc(OC(C)C)cc3)no2)c1C`, the max activity was -7.48% [at 5 µM].

In the case of `CCc1nc(OCC(=O)Nc2ccccc2Br)c2ccccc2n1`, the max activity was 18.5% [at 0.68 µM].

For `O=C(NCCc1csc(-c2ccccc2)n1)[C@H]1CSCN1S(=O)(=O)c1ccccc1F`, the max activity was 11.9% [at 0.16 µM].

Regarding `O=C(Nc1ccccc1)[C@@H]1[C@@H](CO)[C@@H]2Cn3c(ccc(C4=CCCCC4)c3=O)[C@@H]2N1Cc1cocn1`, the max activity is 31.9%.

On to `Cc1cccc(-c2noc(-c3nnn(Cc4nc(-c5cccc(C)c5)oc4C)c3C)n2)c1`, for which the max activity is 17.9%.

Consider `Cc1ccc(-c2coc(-c3ccc(NC(=O)NCCc4ccccc4)cc3)n2)c(C)c1`, for which the max activity is 27.7% [at 0.35 µM].

As for `Cc1ccc(NC(=O)CN2CCC3(CC2)N=C(c2cccc(F)c2)C(=O)N3)cc1C`, the max activity is -21.1%.

`CCOc1ccc(NC(=O)N2CCN(Cc3nc(-c4ccccc4C)oc3C)CC2)cc1`: the max activity was -9.52%.

Turning to `Cc1nc(OCC(=O)Nc2ccc(C(C)C)cc2)c2ccccc2n1`, the max activity is 15.7% [at 1.35 µM].

Regarding `CC(C)CCNC(=O)CC1Nc2c3ccccc3nc(=S)n2C1=O` (configuration not stated), the max activity was 41.3%.

As for `CCOc1ccccc1NC(=O)CN1CCC2(CC1)N=C(c1cccc(Cl)c1)C(=O)N2`, the max activity is 5.75%.

On to `COc1ccccc1-c1nc(Cn2nnc(-c3nc(-c4cccc(F)c4)no3)c2C)c(C)o1`, for which the max activity was -3.46% [at 1.35 µM].

For the molecule `Cc1ccc(-c2nc(Cn3nnc(-c4nc(-c5cccc(C)c5)no4)c3C)c(C)o2)cc1`, the max activity was -13% [at 5 µM].

For the molecule `Cc1ccccc1-c1ccc(C2[C@@H]3CN(C(=O)C4CCOCC4)C[C@H]2N3)cc1` (some centres not stated), the max activity was 20.5%.

For the molecule `CCCNC(=O)N1CCc2nc(-c3ccc(OC)cc3)sc2C1`, the max activity is 12.7% [at 10 µM].

`O=C(NC1CCCCC1)N1C[C@@H]2N[C@H](C1)C2c1ccc(-c2ccc(F)cc2)cc1` (some centres not stated): the max activity is 23.1% [at 10 µM].

As for `Cc1ccc(NC(=O)COc2nc(C)nc3ccccc23)c(C)c1`, the max activity was 13.8% [at 0.68 µM].

Take `COc1ccc(-c2nc(Nc3ccc(F)c(Cl)c3)c3ccccc3n2)cc1`: the max activity was 19.7%.

As for `CO[C@H]1CCN(c2ccc(C)nn2)[C@H]1Cc1cnn(C)c1`, the max activity was -9.84% [at 1.2 µM].

In the case of `Cc1nc(-c2ccc(F)cc2)sc1-c1ccc(SCc2ccccc2Cl)nn1`, the max activity was 10% [at 0.16 µM].

Turning to `Cc1ccc(-c2nc(Cn3nnc(-c4nc(-c5ccccc5Cl)no4)c3C)c(C)o2)cc1`, the max activity is -11.4% [at 2.6 µM].

Take `CC(CCc1ccccc1)Nc1nc(-c2ccc(Cl)cc2)nc2ccccc12` (configuration not stated): the max activity was -14.3% [at 5 µM].

`COc1ccc(-c2nc(N3CCN(c4cccc(C)c4C)CC3)c3ccccc3n2)cc1`: the max activity is 17%.

With `Cc1ccc(-c2nc3c(s2)CN(C(=O)NCc2ccccc2)CC3)cc1`, the max activity was -24.6% [at 0.35 µM].

As for `CCCNC(=O)N1CCc2nc(-c3ccc(C)cc3)sc2C1`, the max activity is -30.1% [at 0.16 µM].

For the molecule `O=C(Nc1ccc(-c2nc(-c3ccccc3)co2)cc1)c1ccccc1F`, the max activity is -7.4% [at 10 µM].

As to `COCCN1C(=O)CCC12CCC(NC(=O)c1cc(C)on1)CC2` (configuration not stated), the max activity is 12.8%.

Consider `Cc1cc(C)c(S(=O)(=O)N2CCC3(CC2)NCCN=C3NC2CCCC2)cc1C`, for which the max activity is -17.7%.

Turning to `Cc1ccc(S(=O)(=O)N2CCC3(CC2)NCCN=C3NC2CCCC2)cc1C`, the max activity was 15.2% [at 1.35 µM].

With `Cc1cc(C)cc(S(=O)(=O)N2CCC3(CC2)NCCN=C3NC2CCCC2)c1`, the max activity was 8.57% [at 0.35 µM].

As to `CCOc1ccc(-c2ccc(OCCNC(=O)c3sc(-c4ccccc4)nc3C)nn2)cc1`, the max activity was 10.6%.

`O=C(CCn1cnc2cc(-c3noc(Cc4c[nH]c5ccccc45)n3)ccc21)N1CCCC1`: the max activity is 27.3%.

As for `CCCC(=O)Nc1ccc(-c2nc(-c3ccc(C)cc3C)co2)cc1`, the max activity is -18.1% [at 1.35 µM].

Consider `O=C(COc1ccc(F)cc1)Nc1ccc2c(c1)CCC(=O)N2`, for which the max activity is -4.48% [at 1.35 µM].

`Cc1cccc(C(=O)Nc2ccc(-c3nc(-c4ccccc4)co3)cc2)c1`: the max activity is 70.1%.

In the case of `COc1ccc(-c2nc(Cn3nnc(-c4nc(-c5ccc(SC)cc5)no4)c3C)c(C)o2)cc1`, the max activity was -6.45% [at 5 µM].

Regarding `O=S(=O)(c1ccccc1F)N1CC[C@@H]2[C@@H](CO)Nc3ccc(C4=CCCCC4)cc3[C@@H]21`, the max activity was 37.4% [at 10 µM].

Turning to `COc1ccccc1S(=O)(=O)N1CC[C@H]2[C@H](CO)Nc3ccc(-c4ccc(C#N)cc4)cc3[C@H]21`, the max activity is 23% [at 21 µM].

Consider `O=S(=O)(c1ccccc1F)N1CC[C@H]2[C@H](CO)Nc3ccc(C4=CCCCC4)cc3[C@H]21`, for which the max activity is 39.3% [at 10 µM].

For `O=S(=O)(c1ccccc1F)N1CC[C@@H]2[C@H](CO)Nc3ccc(C4=CCCCC4)cc3[C@@H]21`, the max activity was 7.48% [at 10 µM].

In the case of `Cc1cccc(S(=O)(=O)N2CC[C@@H]3[C@H](CO)Nc4ccc(-c5ccccc5F)cc4[C@@H]32)c1`, the max activity was 25.7% [at 10 µM].

Turning to `CC(=O)NCC(=O)N1CCC2(CC1)CC(c1ccccc1)C(=O)N2` (configuration not stated), the max activity is 28.8%.

On to `COc1ccc(NC(=O)Nc2ccc(-c3nc(-c4cc(C)ccc4C)co3)cc2)c(OC)c1`, for which the max activity was 9.16% [at 5 µM].

Turning to `CS(=O)(=O)NCc1cnc2n1CCN(Cc1cccs1)CC2`, the max activity was 48.8%.

On to `CCN1C(=O)CCc2cc(NC(=O)Cc3ccccc3Cl)ccc21`, for which the max activity was -5.27% [at 0.16 µM].

On to `COc1ccc(-c2nc(NCCC3=CCCCC3)c3ccccc3n2)cc1`, for which the max activity is -27.2% [at 1.35 µM].

`CN1[C@@H]2Cn3c(ccc(/C=C/c4ccccc4)c3=O)[C@H]1[C@@H](C(=O)NC1Cc3ccccc3C1)[C@@H]2CO`: the max activity was 15.2% [at 5 µM].

`Cc1ccc2c(c1C)-n1cccc1C1(CCN(C(=O)c3ccco3)CC1)N2`: the max activity is 10.9% [at 0.16 µM].

`Cc1ccc(-c2nc(CSc3nc4c(c(=O)[nH]3)CN(Cc3ccc(F)cc3)CC4)c(C)o2)cc1`: the max activity is 26% [at 0.16 µM].

For the molecule `Cc1ccc(-c2nc(CSc3nc4c(c(=O)[nH]3)CN(Cc3ccccc3)CC4)c(C)o2)cc1`, the max activity was -18% [at 0.68 µM].

As to `COc1ccc(CN2CCc3nc(SCc4nc(-c5ccc(C)cc5)oc4C)[nH]c(=O)c3C2)cc1`, the max activity was 16.3%.

With `Cc1oc(-c2ccccc2)nc1CSc1nc2c(c(=O)[nH]1)CN(Cc1ccc(Cl)cc1)CC2`, the max activity was 14.5% [at 0.16 µM].

On to `Cc1nc(-c2ccc(F)cc2)sc1-c1ccc(SCCN2CCOCC2)nn1`, for which the max activity was 231%.

With `O=C(Nc1ccc(F)cc1)Nc1ccc(-c2nc(-c3cccc(Br)c3)co2)cc1`, the max activity was 4.84% [at 10 µM].

On to `COc1ccc(-c2nc(N3CCCC(C)C3)c3ccccc3n2)cc1` (configuration not stated), for which the max activity was 20.4% [at 1.35 µM].

Regarding `O=C(CCC1N=C2c3ccccc3N=C(SCc3cc(=O)n4ccccc4n3)N2C1=O)NCc1ccc2c(c1)OCO2` (configuration not stated), the max activity is 14.1% [at 0.35 µM].

For `CCOC(=O)CSC1=Nc2ccccc2C2=NC(CCC(=O)NCc3cccs3)C(=O)N12` (configuration not stated), the max activity is 13.6% [at 10 µM].

For the molecule `O=C(CC1N=C2c3ccccc3N=C(SCc3cc(=O)n4cc(Cl)ccc4n3)N2C1=O)NCc1cccs1` (configuration not stated), the max activity is 41.3% [at 0.35 µM].

`Cc1ccc(CSC2=Nc3ccccc3C3=NC(CC(=O)NCc4cccs4)C(=O)N23)c(C)c1` (configuration not stated): the max activity is 21.5% [at 0.68 µM].

Consider `O=C(CCC1N=C2c3ccccc3N=C(SCc3cc(=O)n4ccccc4n3)N2C1=O)NCc1cccs1` (configuration not stated), for which the max activity was 13.4% [at 0.16 µM].

Regarding `COc1ccccc1CNC(=O)CC1N=C2c3ccccc3N=C(SCc3ccc(F)cc3)N2C1=O` (configuration not stated), the max activity was 11.2% [at 10 µM].

For the molecule `Cc1c(Cl)cccc1NC(=O)CN1CCC2(CC1)N=C(c1ccc(F)cc1)C(=O)N2`, the max activity was -21.7% [at 1.35 µM].

Regarding `Cc1ccc(CC(=O)Nc2ccc(-c3nc(-c4ccc(C)cc4)co3)cc2)cc1`, the max activity was 19.1% [at 10 µM].

Take `Cc1oc(-c2ccccc2)nc1Cn1nnc(-c2nc(-c3ccc(Cl)c(F)c3)no2)c1C`: the max activity was 7.02%.

As to `Cc1cccc(C2=NC3(CCN(CC(=O)Nc4ccc(C)c(F)c4)CC3)NC2=O)c1`, the max activity was -23%.

On to `N#Cc1c(N2C[C@@H]3NCCO[C@H]3C2)c(F)cc2c(=O)c(C(=O)O)cn(C3CC3)c12`, for which the max activity is 13.7%.

As for `COC(=O)Cn1cc(CN2CCCC2c2cc(C(C)C)on2)c2cc(OC)ccc21` (configuration not stated), the max activity was 14.7%.
